Experimental data from the supplement of paper PMC13094657.
Where a name gives a salt, the structure may show the parent alone. ± gives the standard deviation of the averaged measurements.

How the values were obtained:
[1] = tested on: MDA-MB-231; assay: cell viability relative to vehicle unstimulated control (fraction); higher = more viable cells; conditions: pre-treatment time: 18 h then 24 h IFNg/TNF
[2] = tested on: MDA-MB-231; assay: kynurenine production, fold change vs DMSO IFNg/TNF control; higher = more kynurenine produced (less inhibition); conditions: pre-treatment time: 18 h then 24 h IFNg/TNF
Summary of the method: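 MDA-MB-231 cells were seeded in 96-well plates at 7 × 10^4/well and, 24 h later, pre-treated for 18 h with each natural product in 0.1% DMSO. They were then stimulated for 24 h at 37°C with IFNγ (1 U/ml) and TNF (6.25 ng/ml). Supernatants were treated with trichloroacetic acid and p-dimethylaminobenzaldehyde and read at 492 nm against 0–100 μM standards. Kynurenine production is expressed as fold change over cytokine-stimulated vehicle wells on the same plate and, in the first screening round, averaged across duplicate plates.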
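Wherever cell viability relative to vehicle unstimulated control is given: viability of the cells left after supernatant collection, read with Deep Blue dye added for 4 h, as absorbance at 570 nm minus 600 nm.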

SMILES | cell viability [1] | kynurenine production [2]
CC1OC(OC2C(CO)OC(OCC3OC(OC(=O)C45CCC(C)(C)CC4C4=CCC6C7(C)CCC(OC8OCC(O)C(O)C8O)C(C)(CO)C7CCC6(C)C4(C)CC5)C(O)C(O)C3O)C(O)C2O)C(O)C(O)C1O (configuration not stated) [Hederacoside D] (compound dose: 10 uM) | 0.923 ± 0.067 | 0.851 ± 0.16
O=C(/C=C/c1ccc(O)c(O)c1)O[C@H](Cc1ccc(O)c(O)c1)C(=O)O [Rosmarinic acid] (compound dose: 10 uM) | 1.11 ± 0.14 | 0.908 ± 0.18
CC(=O)O[C@]12CCC(C)=CC[C@]13CC[C@H]2[C@@](C)(/C=C/C=C(\C)C(=O)O)OC3=O [Pseudolaric Acid  A] (compound dose: 10 uM) | 0.834 ± 0.11 | 0.449 ± 0.12
O=C(O)c1cccnc1 [Nicotinic acid] (compound dose: 10 uM) | 0.917 ± 0.043 | 0.945 ± 0.13
CC(C)(O[C@@H]1O[C@H](CO)[C@@H](O)[C@H](O)[C@H]1O)[C@@H]1CC[C@](O)(CO)[C@H]2CC(=O)[C@@](C)(O)[C@@H]2C1 [Atractyloside A] (compound dose: 10 uM) | 0.986 ± 0.03 | 0.854 ± 0.057
C=C(C)[C@@H]1CC[C@@H](C)[C@@H]2CCC(C)=C[C@@H]21 [Amorpha-4,11-diene] (compound dose: 10 uM) | 1.01 ± 0.06 | 0.961 ± 0.19
COC(=O)C1=CO[C@@H](O[C@@H]2O[C@H](CO)[C@@H](O)[C@H](O)[C@H]2O)[C@@H]2[C@@]3(C)O[C@H]3[C@@H](O)[C@]12O [Sesamoside] (compound dose: 10 uM) | 0.9746 ± 0.0057 | 0.928 ± 0.12
C=C1C(=O)O[C@H]2C[C@@H](C)[C@@H]3CCC(=O)[C@@]3(C)[C@@H](OC(C)=O)[C@H]12 [Ergolide] (compound dose: 10 uM) | 0.992 ± 0.072 | 0.246 ± 0.13
CC12CCC(CC1=O)C2(C)C (stereo not drawn) [(+)-Camphor] (compound dose: 10 uM) | 1 ± 0.016 | 0.98 ± 0.25
O=c1c(O)c(-c2ccc(O)cc2)oc2cc(O)cc(O)c12 [Kaempferol] (compound dose: 10 uM) | 0.969 ± 0.079 | 0.672 ± 0.023
CC1(C)[C@@H](O)CC[C@]2(C)[C@H]3C(=O)C=C4[C@H]5C[C@@](C)(C(=O)O)CC[C@]5(C)CC[C@@]4(C)[C@]3(C)CC[C@@H]12 [18α-Glycyrrhetinic acid] (compound dose: 10 uM) | 1.06 ± 0.11 | 0.943 ± 0.14
C=C1CC[C@@H]2[C@](C)(CO)[C@H](O)CC[C@@]2(C)[C@H]1C/C=C1\C=COC1=O [Dehydroandrographolide] (compound dose: 10 uM) | 0.984 ± 0.032 | 0.754 ± 0.058
CC(C)c1ccc2c(c1)CC[C@H]1[C@](C)(C(=O)O)CCC[C@]21C [Dehydroabietic acid] (compound dose: 10 uM) | 1.008 ± 0.0086 | 0.713 ± 0.23
C[C@@H]1CC[C@]2(C(=O)O[C@@H]3O[C@H](CO)[C@@H](O)[C@H](O)[C@H]3O)CC[C@]3(C)C(=CC[C@@H]4[C@@]5(C)CC[C@H](O)[C@](C)(C(=O)O)[C@@H]5CC[C@]43C)[C@@H]2[C@]1(C)O [Ilexsaponin A] (compound dose: 10 uM) | 1.02 ± 0.016 | 0.883 ± 0.013
C=C1CCC[C@]2(C)C[C@@H]3OC(=O)C(C)=C3C[C@@H]12 [Atractylenolide II] (compound dose: 10 uM) | 1.03 ± 0.018 | 1.06 ± 0.041
Cc1ccc(C(C)C)cc2c(C)ccc1-2 [Guaiazulene] (compound dose: 10 uM) | 1.1 ± 0.013 | 0.915 ± 0.21
COC(=O)C1=CO[C@@H](O[C@@H]2O[C@H](CO)[C@@H](O)[C@H](O)[C@H]2O)[C@@H]2C(COC(C)=O)=C[C@H](O)[C@H]12 [Daphylloside] (compound dose: 10 uM) | 0.999 ± 0.062 | 0.888 ± 0.048
CC(=O)O[C@]12CCC(C(=O)O)=CC[C@]13CC[C@H]2[C@@](C)(/C=C/C=C(\C)C(=O)O)OC3=O [Pseudolaric Acid C2] (compound dose: 10 uM) | 1.017 ± 0.0098 | 0.728 ± 0.017

SMILES | cell viability [1] | kynurenine production [2]
C=C(C)[C@@H]1CC[C@]2(C(=O)O)CC[C@]3(C)[C@H](CC[C@@H]4[C@@]5(C)CC[C@H](O)C(C)(C)[C@@H]5CC[C@]43C)[C@@H]12 [Betulinic acid] (compound dose: 10 uM) | 0.993 ± 0.044 | 0.949 ± 0.051
C=C1[C@H](OC(=O)/C=C(\C)CC)C[C@@H](C(C)C)[C@@H]2[C@@H]([C@@H](C)OC(C)=O)C(=O)C[C@@H]12 [Tussilagone] (compound dose: 10 uM) | 1.01 ± 0.034 | 1.0216 ± 0.00014
CC(=O)O[C@@H]1C[C@H](O)[C@@]23CO[C@@H](O)[C@]1(C)[C@@H]2C[C@@H](O)[C@]1(C)[C@@H]3C(=O)[C@H](OC(C)=O)[C@@]2(C)[C@H](c3ccoc3)C[C@H]3O[C@]321 [Toosendanin] (compound dose: 10 uM) | 0.858 ± 0.056 | 0.206 ± 0.03
C=CC(=C)CCC=C(C)C [Myrcene] (compound dose: 10 uM) | 1.02 ± 0.055 | 0.867 ± 0.1
C=C1[C@H](OC(=O)C(C)C)[C@@H](O)[C@@H](OC(=O)c2cccnc2)C(C)(C)/C=C/[C@H](C)[C@H](OC(C)=O)[C@@]2(O)C[C@@](C)(OC(C)=O)[C@H](OC(=O)c3ccccc3)[C@@H]2[C@H]1OC(C)=O [Jatrophane 3] (compound dose: 10 uM) | 1.04 ± 0.056 | 0.82 ± 0.18
CC(C)=CCC[C@](C)(O[C@@H]1O[C@H](CO[C@@H]2OC[C@@H](O)[C@H](O)[C@H]2O)[C@@H](O)[C@H](O)[C@H]1O)[C@H]1CC[C@]2(C)[C@@H]1[C@H](O)C[C@@H]1[C@@]3(C)CC[C@H](O[C@@H]4O[C@H](CO)[C@@H](O)[C@H](O)[C@H]4O[C@@H]4O[C@H](CO)[C@@H](O)[C@H](O)[C@H]4O)C(C)(C)[C@@H]3CC[C@]12C [Ginsenoside Rb3] (compound dose: 10 uM) | 1.01 ± 0.015 | 0.73 ± 0.19
C[C@H](CCC(=O)NCC(=O)O)[C@H]1CC[C@H]2[C@@H]3[C@H](O)C[C@@H]4C[C@H](O)CC[C@]4(C)[C@H]3CC[C@]12C [Glycochenodeoxycholic acid (sodium salt)] (compound dose: 10 uM) | 0.956 ± 0.082 | 0.955 ± 0.14
C[C@@H]1C[C@@H]([C@@H](O)C(C)(C)O)O[C@H]2C[C@@]3(C)C(=C12)C[C@H](O)[C@H]1[C@@]2(C)CCC(=O)C(C)(C)[C@@H]2CC[C@@]13C [Alisol F] (compound dose: 10 uM) | 0.991 ± 0.032 | 0.848 ± 0.048
C=C1[C@@H]2CC[C@@H]3[C@](C2)(C(=O)[C@@H](O)[C@@H]2C(C)(C)[C@H]4CC(=O)[C@@]32CO4)[C@@H]1OC(C)=O [Maoecrystal A] (compound dose: 10 uM) | 0.9322 ± 0.0011 | 0.8659 ± 0.0031
C[C@@H]1O[C@@H](O[C@H]2[C@H](O[C@H]3CC[C@@]4(C)[C@@H](CC[C@]5(C)[C@@H]4CC=C4[C@@H]6CC(C)(C)CC[C@]6(C(=O)O[C@@H]6O[C@H](CO[C@@H]7O[C@H](CO)[C@@H](O[C@@H]8O[C@@H](C)[C@H](O)[C@@H](O)[C@H]8O)[C@H](O)[C@H]7O)[C@@H](O)[C@H](O)[C@H]6O)CC[C@]45C)[C@]3(C)CO)OC[C@H](O)[C@@H]2O)[C@H](O)[C@H](O)[C@H]1O [Hederacoside C] (compound dose: 10 uM) | 1.05 ± 0.024 | 1.25 ± 0.18
COC(=O)C1=CC[C@@]23CC[C@@H]([C@@](C)(/C=C/C=C(\C)C(=O)O)OC2=O)[C@@]3(O)CC1 [Pseudolaric Acid C] (compound dose: 10 uM) | 0.927 ± 0.094 | 1.23 ± 0.051
C/C1=C\[C@H]2C(=O)[C@@H](C)C[C@]2(O)C(=O)/C(C)=C/[C@@H]2[C@H](CC1)C2(C)C [jolkinol C] (compound dose: 10 uM) | 1.07 ± 0.041 | 0.868 ± 0.087
CC(C)(O)[C@@H]1CC[C@](C)([C@H]2[C@@H](O)C[C@@]3(C)[C@@H]4C[C@H](O)[C@H]5C(C)(C)[C@@H](O[C@@H]6OC[C@@H](O)[C@H](O)[C@H]6O[C@@H]6O[C@H](CO)[C@@H](O)[C@H](O)[C@H]6O)CC[C@@]56C[C@@]46CC[C@]23C)O1 [Astragaloside III] (compound dose: 10 uM) | 1.03 ± 0.069 | 0.822 ± 0.018
CC(=O)OC/C1=C/[C@H]2[C@@H](OC(=O)/C=C/c3ccccc3)[C@@H](C)C[C@]2(OC(C)=O)C(=O)/C(C)=C/[C@@H]2[C@H](CC1)C2(C)C [Euphorbia factor L7a] (compound dose: 10 uM) | 1.086 ± 0.0038 | 0.948 ± 0.035
CC(/C=C/C=C(\C)C(=O)O)=C\C=C\C=C(C)\C=C\C=C(/C)C(=O)O [Transcrocetin meglumine salt] (compound dose: 10 uM) | 1.02 ± 0.038 | 0.737 ± 0.064
C[C@H]1O[C@@H](O[C@H]2[C@@H](O)C[C@H](O[C@H]3[C@@H](O)C[C@H](O[C@H]4CC[C@@]5(C)[C@H](CC[C@@H]6[C@@H]5C[C@@H](O)[C@]5(C)[C@@H](C7=CC(=O)OC7)CC[C@]65O)C4)O[C@@H]3C)O[C@@H]2C)C[C@H](O)[C@@H]1O [Digoxin] (compound dose: 10 uM) | 0.543 ± 0.066 | 0.103 ± 0.071
CC(=O)OCC1=C[C@@H]2OC(=O)C3=CO[C@@H](O[C@@H]4O[C@H](CO)[C@@H](O)[C@H](O)[C@H]4O)[C@H]1[C@@H]32 [Asperuloside] (compound dose: 10 uM) | 0.983 ± 0.03 | 0.923 ± 0.15
CC1(C)CC[C@]2(C(=O)O)CC[C@]3(C)C(=CC[C@@H]4[C@@]5(C)C[C@@H](O)[C@H](O)C(C)(C)[C@@H]5CC[C@]43C)[C@@H]2C1 [Maslinic acid] (compound dose: 10 uM) | 0.962 ± 0.032 | 0.876 ± 0.12
